Sm TGR inh: qHTS Assay for the Inhibitors of Schistosoma Mansoni Peroxiredoxins | purified TGR, DTNB reduction, TNB absorbance 405 nm | Potency, µM (series often up to 114 µM), without a hit: top-dose activity change, negative = inhibition, most hits filed as inhibitors | 360,000 tested, 3% active | AID 485364, 2010; note: nearly all actives have a fitted effect of over 60% in size
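TGR 20 nM + NADPH 100 uM (dispensed conc.), cpd preinc 15 min RT; start with NADPH (500 uM addition) then DTNB (15 mM addition). Kinetic TNB absorbance, 405 nm filter. Four-parameter Hill fit across titration.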
AmpC inh detg: qHTS Inhibitors of AmpC Beta-Lactamase (assay with detergent) | Potency, µM (doses to about 114 µM), for inactives: at the highest dose activity change, negative = inhibition, most hits filed as inhibitors | P00811 | 370,000 tested, 0.041% active | AmpC hydrolysis of nitrocefin, absorbance 480 nm, 0.01% Triton;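 note: 0% = no-compound wells and -100% = no-enzyme wells; nearly all actives have a fitted effect of over 25% in size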
Target sequence (P00811 whole entry, looked up): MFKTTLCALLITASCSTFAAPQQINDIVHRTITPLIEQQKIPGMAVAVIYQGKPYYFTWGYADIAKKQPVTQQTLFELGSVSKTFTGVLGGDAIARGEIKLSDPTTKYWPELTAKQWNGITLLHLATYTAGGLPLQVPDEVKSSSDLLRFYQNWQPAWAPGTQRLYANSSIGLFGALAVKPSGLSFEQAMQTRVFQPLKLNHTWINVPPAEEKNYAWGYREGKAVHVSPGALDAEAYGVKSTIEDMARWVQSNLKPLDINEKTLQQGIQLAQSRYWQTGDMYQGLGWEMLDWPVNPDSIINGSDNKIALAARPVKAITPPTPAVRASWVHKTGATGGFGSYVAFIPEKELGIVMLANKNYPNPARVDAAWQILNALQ
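20 mM phosphate pH 7.0 + 0.01% (detergent screen) or 0.0001% Triton X-100; 5.3 nM AmpC reagent; cpd preinc 15 min RT; nitrocefin (800 uM stock) to start; A480 q20 s × 4 min; Activity was normalised to no-enzyme and no-compound control wells.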
FMDV antiviral: High Throughput Screening for Foot and Mouth Disease Virus Antivirals | FMDV antiviral cell-based qHTS | AID 1159524, 2015 | 410,000 tested, 1.2% active | Potency, µM (highest dose often 57.9 µM), for the others: top-dose activity change, negative = inhibition, usual class: inhibitors; calls by dose curve; tested in HEK293T cells; note: read-out not given here; nearly all actives have a fitted effect of over 45% in size
AMA1 RON2 block: qHTS for Inhibitors of AMA1-RON; Towards Development of Antimalarial Drug Lead: Primary Screen; 360,000 tested, 0.2% active; Potency, µM (titrated, usually from 58.2 µM), inactives show top-dose activity change, negative = inhibition, hits mostly inhibitors; Plasmodium falciparum AMA1 (3D7) - RON2 peptide interaction; AlphaScreen AMA1-biotinylated RON2 peptide binding;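 note: 0% = vehicle wells and -100% = peptide control; nearly all actives have a fitted effect of over 45% in size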
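AMA1 (3D7) with his tag at 25 nM final met compounds first, then biotinylated RON2 peptide at 25 nM; detection used donor plus acceptor beads, 10 µg/mL apiece, read by AlphaScreen after 30 min at room temperature.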
AmpC inh no detg: qHTS Inhibitors of AmpC Beta-Lactamase (assay without detergent); P00811; AmpC nitrocefin hydrolysis, absorbance 480 nm, 0.0001% Triton; Potency, µM (top dose mostly 57.1 µM), for inactives: top-dose activity change, negative = inhibition, actives largely listed as inhibitors; 330,000 tested, 0.52% active;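 note: plate controls were no compound for no effect and no enzyme for full effect; nearly all actives have a fitted effect of over 20% in size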
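AmpC (5.3 nM in the dispensed reagent) in 20 mM phosphate pH 7.0 with 0.01% (detergent screen) or 0.0001% Triton X-100 was preincubated with compounds for 15 min at room temperature. Nitrocefin was then added from an 800 uM solution, and hydrolysis was followed at 480 nm.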
Numbers without * were called inactive; ? = inconclusive; nt = no result given; [ ] = remark or other dose. Compounds with a hit are over-represented: about 4.1% of the library has one in this group of screens. Unless noted, calls come from the whole dose curve; as a rule, active = well fitted curve in the direction sought with a large enough effect; inconclusive = small, poorly fitted or top-dose-only effect, or another doubt; inactive = no such curve, though single readings can be large; an effect the other way counts as inactive or inconclusive. Unless noted, % is set by controls: 0 for no effect and ±100 for the full control effect; potency is the fitted concentration of half-maximal effect.

SMILES	Sm TGR inh	AmpC inh detg	FMDV antiviral	AMA1 RON2 block	AmpC inh no detg
CCN1CCN(C(c2ccc(SC)cc2)c2c(O)cc(C)n(CCOC)c2=O)CC1 (stereo not drawn)	7.08µM*	7.1%	-23.9%	nt	nt
CCCC(=O)N(Cc1cc(=O)[nH]c2ccccc12)c1cccc(C)c1	0.0%	1.7%	-18.3%	-4.3%	-1.8%
CCc1ccc(NC(=O)C2CCC(CNS(=O)(=O)c3ccc4c(c3)CC(C)N4C(C)=O)CC2)cc1 (stereo not drawn)	-4.2%	1.6%	17.8µM*	nt	nt
COc1cc(/C=N/N2C(=O)CSC2=S)cc(Br)c1O	12.6µM*	0.1%	-12.1%	48.9%	-52.7%
COc1ccc(/C=C2\SC(=O)N(CC(=O)NNC(=O)c3ccccc3O)C2=O)cc1	-4.9%	-5.1%	33.6%	12.2%	11.2µM*
CCN(CC)c1sc(S(=O)(=O)c2ccccc2)nc1S(=O)(=O)c1ccc(C)cc1	-0.9%	2.7%	36.2%	nt	nt
O=C(c1ccc2c(c1)OCO2)n1nnc2ccccc21	10µM*	?	nt	nt	-12.0%
O=C(Oc1ccc([N+](=O)[O-])cc1)c1cc(-c2ccccc2)nc2ccccc12	26.4%	1.6%	20µM*	-3.6%	-7.9%
COc1ccc2cc3[n+](cc2c1O)CCc1cc2c(cc1-3)OCO2	nt	nt	10µM*	?	nt
O=C(CCCn1c(=O)[nH]c2ccsc2c1=O)N1CCN(c2ccc(Cl)cc2)CC1	1.3%	0.8%	28.2µM*	nt	nt
Cc1ccc(C)c(/C=C/C(=O)c2ccccc(=O)c2O)c1	12.6µM*	-1.2%	?	33.3%	-31.7%
Cc1ccc(-c2nnn(CC(=O)N(CC(=O)NCc3ccccc3)c3cccc(C)c3C)n2)o1	22.4µM*	-6.6%	-10.3%	-15.0%	?
C=CCN=c1scc(-c2ccc3c(c2)NC(=O)CO3)n1/N=C(\C)c1ccccn1	35.5µM*	-12.4%	17.8µM*	4.6%	-25.9%[11.4 µM]
Cc1ccc2c(c1)c(=O)c(C(=O)c1ccncc1)cn2CC(=O)Nc1ccc(C(C)C)cc1	5.4%	20.9%	-21.5%	nt	nt
Cc1ccc(-c2ccnc(-n3ncc(C(=O)N4CCCCC4c4cccnc4)c3C3CC3)n2)o1 (stereo not drawn)	nt	nt	-9.5%	nt	nt
CCN1CCN(C(c2ccccc2F)c2c(O)cc(C)n(CCOC)c2=O)CC1 (stereo not drawn)	7.94µM*	16.1%	-21.9%	nt	nt
CC(Oc1ccccc1)C(=O)NCC1Cc2cc(F)cc(-c3ccccn3)c2O1 (stereo not drawn)	nt	nt	-12.9%	nt	nt
CN(C)c1ccc(NC(=S)Nc2ccc3c(c2)c(=O)n(C)n3-c2ccc(C(C)(C)C)cc2)cc1	nt	nt	22.0%	?	nt
Oc1c(Br)cc(Br)cc1CNc1cccc2cccnc12	1.78µM*	4.0%	-4.1%	65.0%	-54.2%
COC(=O)c1ccc(Cl)cc1NC(=O)N1CC(C)Oc2ccccc21 (stereo not drawn)	1.4%	25.8%	0.0%	nt	nt
Cc1ccc(F)cc1S(=O)(=O)NCc1nc(N2CCCC2)c2cccc(C)c2n1	nt	nt	-12.6%	nt	nt
CCc1ccc(NC2CC(=O)N(CCc3ccc(OC)c(OC)c3)C2=O)cc1 (stereo not drawn)	14.1µM*	?	-24.1%	-6.7%	60.6%
Cc1cc(NCc2ccncc2)ccc1Br	-6.0%	-2.0%	10.4%	25.1µM*	-14.6%
O=C(NCc1cccc(Cl)c1)c1cccc(OC2CCN(C(=O)C3CC3)CC2)c1	1.4%	-3.1%	15.8µM*	-3.4%	78.8%
COC(=O)CCCn1c(C)cc(C(=O)CCl)c1C	7.94µM*	4.8%	28.2µM*	-0.6%	-6.5%
SMILES	Sm TGR inh	AmpC inh detg	FMDV antiviral	AMA1 RON2 block	AmpC inh no detg
CCOc1ccc(NC(=O)C2CCN(c3nc4ccccc4[nH]3)CC2)cc1	-1.1%	7.9%	-0.6%	nt	nt
CNC(=O)C1CC(=O)N(CCc2ccc(OC)c(OC)c2)C(=Nc2ccc(F)cc2)S1 (stereo not drawn)	47.1%	2.3%	-19.3%	-2.9%	-25.7%
CCOC(=O)c1ccc(N2C(=O)c3[nH]nc(-c4ccc(C)cc4)c3C2c2ccc(O)cc2)cc1 (stereo not drawn)	1.6%	-1.3%	31.6µM*	nt	nt
Cn1c(=O)[nH]c(=O)c2[nH]c(CN3CCN(Cc4ccccc4)CC3)nc21	-10.3%	-5.6%	0.3%	39.0%	-4.1%
COc1ccc(C2=NCC(=O)N(CC(=O)NCc3ccco3)c3sc4c(c32)CCCC4)cc1	?	-3.8%	nt	14.5%	54.3%
C=CCOc1ccc(C2NC(=S)NC3=C2CCc2ccccc23)cc1 (stereo not drawn)	56.2µM*	-13.9%	-15.6%	32.9%	?
Cc1cc(S(=O)(=O)NCc2nc(N3CCCC3)c3cc(Cl)ccc3n2)c(C)s1	nt	nt	-10.1%	nt	nt
Cc1ccc(C(=O)NNc2ncnc3c2cnn3C)cc1	2.4%	-4.5%	16.2%	87.8%	-11.2%
O=C(CSc1nc(-c2ccccc2)cn1-c1ccccc1F)Nc1ccc(F)cc1	2.8%	10.5%	-4.4%	nt	nt
CCOC(=O)N1CCc2c(sc(NC(=O)c3ccc(S(=O)(=O)N4CCCC4)cc3)c2C#N)C1	-17.8%	?	17.8µM*	-0.8%	-35.8%
O=C(Nc1ccccn1)c1csc2c1CCCC2	nt	-9.9%	24.6%	-15.0%	-22.8%
CN1C(=O)CC(CC(=O)N2CCCCC2CCO)(c2cccc(F)c2)C1=O (stereo not drawn)	nt	nt	7.6%	nt	nt
COC(=O)C1=C(O)/C(=C\c2sccc2C)N=C1C	-3.8%	5.3%	15.1%	-11.3%	-6.1%
CCN(CC)S(=O)(=O)c1nnc(NC(=O)COc2cccc(C)c2)s1	-4.7%	-0.5%	-2.8%	nt	nt
c1ccc(CNc2ncnc3scc(-c4cccs4)c23)nc1	6.2%[57.1 µM]	-2.3%	15.8µM*	6.9%	48.1%
CCOc1ccc(-n2c(SC(C)C(=O)OC)nc3c([nH]c4ccccc43)c2=O)cc1 (stereo not drawn)	3.2%	0.3%	-27.5%	nt	nt
Cc1noc(C)c1-c1cncnc1N(C)Cc1ccco1	nt	nt	-8.3%	nt	nt
O=C1CSC(=S)N1/N=C/c1c(F)cccc1F	8.91µM*	-10.7%	16.4%	43.2%	-39.0%
CCOc1cccc(C2C(C(=O)c3ccc(C)o3)=C(O)C(=O)N2c2nnc(C)s2)c1 (stereo not drawn)	nt	nt	10.5%	4.0%	nt
CCOP(=O)(Nc1ccc2c(c1)C(=NNC(N)=S)c1ccccc1-2)OCC	nt	nt	35.5µM*	-6.3%	nt
CCCCC1=CC2=CC(=O)C(C)(OC(=O)c3cnc4ccccc4n3)C(=O)C2=CO1 (stereo not drawn)	35.5µM*	0.0%	nt	nt	-39.2%
O=c1c(C(c2ccc(F)cc2)c2c(O)nc3n(c2=O)CCS3)c(O)nc2n1CCS2	0.794µM*	2.2%	-12.4%	0.3%	?
Cc1cc(C)c(S(=O)(=O)NCC(c2ccco2)S(=O)(=O)c2cccs2)c(C)c1 (stereo not drawn)	0.282µM*	1.3%	45.1%	nt	nt
COc1ccc(OC)c(CN2CCOc3ccc(CN4CCC(O)(c5cccnc5)CC4)cc3C2)c1	nt	nt	0.1%	nt	nt
Cc1cnc(C)c(-c2cccc3c2OC(CNC(=O)/C=C/c2ccc(F)c(F)c2)C3)n1 (stereo not drawn)	nt	nt	-16.3%	nt	nt
